From PubChem BioAssay AID651813 (National Center for Advancing Translational Sciences (NCATS), 2012)
Out of some 2,100 compounds screened, about 1,100 (52%) were called active. Not shown: some 27% with an inconclusive outcome. Calls follow the shape of the dose curve; as a rule, active = well fitted inhibition curve with a large enough effect; inconclusive = small, poorly fitted or top-dose-only effect; inactive = no such curve, though single readings can be large or run the other way. So high a share suggests a set chosen from earlier hits. The list shows a part of the results.

Target: DNA dC->dU-editing enzyme APOBEC-3G (Homo sapiens) (UniProt Q9HC16)
Sequence (Q9HC16 whole entry, looked up): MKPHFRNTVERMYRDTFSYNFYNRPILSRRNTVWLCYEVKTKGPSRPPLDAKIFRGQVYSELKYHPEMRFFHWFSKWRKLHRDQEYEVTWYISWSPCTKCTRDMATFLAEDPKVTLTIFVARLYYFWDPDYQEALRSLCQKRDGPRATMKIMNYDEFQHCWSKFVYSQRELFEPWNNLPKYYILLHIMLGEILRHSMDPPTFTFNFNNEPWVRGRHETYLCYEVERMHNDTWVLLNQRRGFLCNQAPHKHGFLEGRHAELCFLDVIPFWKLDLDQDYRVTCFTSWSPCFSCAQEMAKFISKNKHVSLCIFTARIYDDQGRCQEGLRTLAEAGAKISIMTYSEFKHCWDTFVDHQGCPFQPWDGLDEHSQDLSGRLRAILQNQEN
Test: qHTS for inhibitors of Vif-A3G interactions: Cherry picks counterscreen;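 also: hits raise yellow fluorescence by blocking Vif-driven A3G-eYFP degradation; nearly all actives have a fitted effect of over 70% in size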;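 as to max response: max response given as percent of control signal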
Conditions: HeLa A3G-eYFP + Vif (tagged APOBEC3G with the HIV-1 protein that degrades it), eYFP fluorescence, 24 h
In short: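 Readout is eYFP fluorescence (488 nm excitation, 500-530 nm emission) measured on Acumen Explorer after 24 h compound exposure, several concentrations, at 37 deg C. Cells: HeLa stably co-expressing Vif and C-terminally eYFP-tagged A3G; MG132 positive control.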
Potency is read from the fitted curve at half-maximal effect.

| SMILES | Potency | max response |
| --- | --- | --- |
| Cc1ccc(C)c(Cn2c(=O)n(CCCC(=O)NCc3ccco3)c(=O)c3sccc32)c1 | 14 µM (active) |  |
| CCN(CC)c1ccc2cc(C(N)=O)c(=N)oc2c1 |  | 60.6% (inactive) |
| CC(=O)c1ccc2cccc3c2c1N=CN3C | 12.5 µM (active) |  |
| Fc1ccc(-c2cnn3c(-c4cccs4)ccnc23)cc1 | 5.59 µM (active) |  |
| N#C/C(=C/c1ccc(N2CCOCC2)o1)C(=O)NC1CCCCC1 | 16.4 µM (active) |  |
| CC(C)c1ccc(C(=O)NCCCNC(=O)c2cnccn2)cc1 |  | 10.5% (inactive) |
| S=C(NCc1ccco1)Nc1ccc(Cl)cn1 |  | -10.1% (inactive) |
| O=C(COc1ccccc1-c1ccccc1)NN=C1CCCC1 |  | -18.6% (inactive) |
| CCN(C)c1ccc(/C=C/c2ccnc3ccccc23)cc1 | 18.4 µM (active) |  |
| COc1ccccc1N1CCN(C(=O)c2ccc3ncsc3c2)CC1 | 17.7 µM (active) |  |
| c1cc(SC2CCCCC2)cc(-c2nc3cnccn3c2NC2CCCCC2)c1 |  | 17.4% (inactive) |
| COCc1cc(C)nc(SCC(=O)Nc2ccc3[nH]c(=O)[nH]c3c2)c1C#N |  | -18.1% (inactive) |
| Cc1cc(NC(=O)CSc2nc(-c3cccs3)nc3ccccc23)no1 | 3.53 µM (active) |  |
| CCOc1ccc2nc(N3C(=O)/C(=C/c4ccc(Cl)cc4)NC3=S)sc2c1 | 18.4 µM (active) |  |
| CCCCN1C(=O)/C(=C/C=C2\Oc3ccccc3N2CC)SC1=S |  | 51.7% (inactive) |
| Cc1ccc2[nH]cc(/C=C/c3cc[n+](C)cc3)c2c1 | 1.4 µM (active) |  |
| O=C(NCc1ccccc1)C(=O)NCC1COc2ccccc2O1 (stereo not given) | 12.5 µM (active) |  |
| CNC(=S)N/N=C(\C)c1ccc(Cl)s1 |  | 0.869% (inactive) |
| COc1cccc(/C=N/NC(=O)c2[nH]nc3c2CCc2ccccc2-3)c1 | 5.59 µM (active) |  |
| CN1/C(=C/C=C(/C#N)C(N)=O)C(C)(C)c2ccccc21 | 9.94 µM (active) |  |
| FC(F)(Cl)c1nnc2ccc(Cl)nn12 | 6.27 µM (active) |  |
| Cc1cccc(CSc2cccc3cccnc23)c1 |  | -11.2% (inactive) |
| CCOC(=O)Nc1ccc2nc(-c3cscn3)[nH]c2c1 | 8.86 µM (active) |  |

| SMILES | Potency | max response |
| --- | --- | --- |
| COc1ccc(N=Cc2sc(O)c3ccccc23)cc1 | 3.96 µM (active) |  |
| O=C(N/N=C/c1ccc(Cl)cc1)c1cc(-c2cccnc2)nc2ccccc12 | 2.5 µM (active) |  |
| CN(C)c1ccc(/C=C(/C#N)C(=O)NCc2ccccc2)o1 | 1.84 µM (active) |  |
| COc1ccc(C(=O)Nc2cc(C(C)=O)c(/C=C/N(C)C)oc2=O)cc1 | 9.94 µM (active) |  |
| Cc1cc(NC(=O)Nc2nnc(N(C)Cc3ccccc3)s2)ccc1Br |  | 20.9% (inactive) |
| CCN(CC(=O)Nc1ccccc1-c1ccccc1)Cc1nc2ccccc2c(=O)[nH]1 | 12.5 µM (active) |  |
| CCOC(=O)c1sc2cc([N+](=O)[O-])cc(SCC(C)C)c2c1N | 2.31 µM (active) |  |
| NC(=O)c1c(NC(=O)c2ccccc2)sc2c1CCN(Cc1ccccc1)C2 | 15.8 µM (active) |  |
| Cc1ccc(O)c(Nc2c3ccccc3nc3ccccc23)c1 |  | 10.9% (inactive) |
| CN(C)c1ccc(/C=C/c2ccnc3ccc(-c4ccccc4)cc23)cc1 | 5.8 µM (active) |  |
| COc1ccc(NC(=O)CSc2ccc3c4c(cccc24)C(=O)c2ccccc2-3)cc1 | 14.6 µM (active) |  |
| N#CC1=C(N)Oc2cc(N)ccc2C1c1cccc(F)c1 (stereo not given) | 4.98 µM (active) |  |
| O=C(NCc1cccnc1)c1cccc(NS(=O)(=O)c2ccc(Br)cc2)c1 | 4.44 µM (active) |  |
| O=C1/C(=C\c2cc([N+](=O)[O-])ccc2O)SC(=S)N1Cc1ccc(Cl)cc1 | 18.4 µM (active) |  |
| O=C(C(=Cc1ccccc1)CN1CCCCC1)c1ccccc1 | 3.14 µM (active) |  |
| O=C(Cc1n[nH]c(=O)c2ccccc12)OCC(=O)c1ccc2c(c1)OCCO2 | 2.8 µM (active) |  |
| C/C(CC(=O)NCc1ccc(Cl)cc1)=N\NC(=O)COc1ccc(C)cc1Br | 14 µM (active) |  |
| COc1ccccc1N1C(=O)c2cccc3c(C(=O)O)ccc(c23)C1=O |  | 6.39% (inactive) |
| COc1ccc(-c2nc3cnccn3c2NC2CCCCC2)cc1-c1cccc(Cl)c1 |  | -10.6% (inactive) |
| CCOC(=O)N1CCN(C(=O)c2cc(-c3ccc(OCC)cc3)nc3ccccc23)CC1 | 7.04 µM (active) |  |
| C/C(CCc1ccc2c(c1)OCO2)=N\NC(=S)NC(C)C |  | 4.06% (inactive) |
| COc1ccc2nc3ccccc3nc2c1NC(=O)c1ccc(Cl)cc1 | 18.4 µM (active) |  |
| Cc1c(NC(=O)c2csc3c2CCCC3)c(=O)n(-c2ccccc2)n1C |  | -8.09% (inactive) |

| SMILES | Potency | max response |
| --- | --- | --- |
| CCN(C)c1ccc(/C=N\n2nnnc2N)cc1 | 5.59 µM (active) |  |
| CCC(C)Sc1cc(-c2nc3ccccn3c2NC2CCCCC2)ccc1OC (stereo not given) |  | 6.89% (inactive) |
| O=C(Oc1ccc(Cl)c2cccnc12)c1ccco1 |  | 17.4% (inactive) |
| CCOc1ccccc1Oc1nc(C)nc2c1oc1ccccc12 | 2.91 µM (active) |  |
| O=C1c2cccc3c(N4CCCCC4)ccc(c23)C(=O)N1c1ccc(O)cc1 |  | 54.2% (inactive) |
| CCC(=C/c1sc2ccc3ccccc3c2[n+]1C)/C=C1\Sc2ccc3ccccc3c2N1C |  | -21.8% (inactive) |
| C[n+]1ccc(/C=C/c2c[nH]c3ccccc23)cc1 | 8.2 µM (active) |  |
| O=C(O)c1cccc(-c2ccc(/C=N/Nc3ccc([N+](=O)[O-])cc3)o2)c1 | 14.6 µM (active) |  |
| Cc1ccc(NC(=S)Nc2ccccn2)c(C)c1 |  | -5.64% (inactive) |
| CCSc1nc2ccccc2n1C(=O)/C=C/c1ccc(OC)c(OC)c1 | 4.98 µM (active) |  |
| CC1=C(C(=O)Nc2cccc(F)c2)C(c2ccsc2)C2=C(CC(C)(C)CC2=O)N1 (stereo not given) | 1.98 µM (active) |  |
| CC(C)(C)c1ccc(Oc2ccc(NC(=O)c3ccccc3C(=O)O)cn2)cc1 |  | 6.3% (inactive) |
| COc1ccc(-c2cc(NC(C)=O)c3ncc(-c4cc(OC)c(OC)c(OC)c4)n3c2)cn1 | 5.59 µM (active) |  |
| Cc1ccc(/C=C2/CNC/C(=C/c3ccc(C)cc3)C2=O)cc1 | 5.59 µM (active) |  |
| CN(C)c1ccc(C=C2SC(=S)N(Cc3ccco3)C2=O)cc1 | 3.53 µM (active) |  |
| COc1ccc(NC(=O)/C(C#N)=C/C=C/c2ccco2)cc1 | 11.2 µM (active) |  |
| O=C(/C=C/c1ccco1)NC(=S)Nc1cccc(-c2nc3ccccc3o2)c1 | 4.98 µM (active) |  |
| N#C/C(=C/c1ccc(N2CCOCC2)o1)c1ccc(Cl)cc1 | 2.31 µM (active) |  |
| Cc1cc(C)nc(NC(=S)Nc2cccc(Cl)c2Cl)c1 |  | 1.24% (inactive) |
| FC(F)(F)c1ccccc1NC(=S)NN=C1CCCCCC1 |  | 19.2% (inactive) |
| O=C1c2cccc3c(N4CCCCC4)ccc(c23)C(=O)N1CCO | 14 µM (active) |  |
| Cc1cc(C)n(-c2nnc3n2N=C(c2c[nH]c4ccccc24)CS3)n1 | 6.27 µM (active) |  |
| CCOc1cc(/C=C2\CCC/C(=C\c3cc(Cl)c(O)c(OCC)c3)C2=O)cc(Cl)c1O | 17.7 µM (active) |  |

| SMILES | Potency | max response |
| --- | --- | --- |
| CCOc1cc(C#N)c(NC(=O)c2cccnc2)cc1OCC | 7.04 µM (active) |  |
| CCN(CC)c1ccc(C=NNc2ccc([N+](=O)[O-])cn2)cc1 | 1.3 µM (active) |  |
| COc1ccc(Cl)cc1NC(=O)CN(C)CC(=O)Nc1ccccc1N1CCOCC1 | 1.58 µM (active) |  |
| CCN1CCc2c(sc(NC(=O)c3ccc(S(=O)(=O)N(CC)c4ccccc4)cc3)c2C(N)=O)C1 | 5.59 µM (active) |  |
| Cc1ccc(/C=C2/NC(=O)N(Cc3ccccc3)C2=O)s1 | 20.6 µM (active) |  |
| Cc1ccc(N2C(=O)c3cccc4c(N5CCN(C)CC5)ccc(c34)C2=O)c2cccnc12 | 15.8 µM (active) |  |
| COc1ccc2c(c1)c1nc3ccccc3nc1n2CC(=O)OC(C)C |  | -18.3% (inactive) |
| O=C(CCc1ccccc1)Nc1ccc(Cl)cn1 | 7.9 µM (active) |  |
| O=CNc1ccc2c3c(cccc13)-c1ccccc1-2 | 11.2 µM (active) |  |
| COc1ccc(C(=O)N/N=C/c2cc(Br)ccc2O)cc1OC |  | -1.25% (inactive) |
| c1ccc(-c2cnn3c(-c4ccccc4)c(-c4ccccc4)nc3n2)cc1 | 2.59 µM (active) |  |
| COc1ccc(NC(=S)Nc2ncccc2C)c(OC)c1 |  | -0.005% (inactive) |
| CN(C)c1ccc(C=C2SC(=S)NC2=O)cc1 | 9.94 µM (active) |  |
| CN(C)c1ccc(/C=C2\SC(=S)N(Nc3ncc(C(F)(F)F)cc3Cl)C2=O)cc1 | 5.17 µM (active) |  |
| Cc1cc(C)cc(NC(=S)NC(=O)C2CC2)c1 |  | -14.6% (inactive) |
| CC[N+](C)(C)c1ccc(/C=C/c2ccncc2)cc1 | 16.4 µM (active) |  |
| CCN(CC)c1ccc(/C=C/c2ccccn2)cc1 | 16.4 µM (active) |  |
| COc1ccc(COc2cc(-c3cccc(OC)c3)nc3ccc(NC(=O)C(C)C)cc23)cc1 | 4.98 µM (active) |  |
| O=C(C[n+]1cccc2cc(Cl)ccc21)c1ccc(I)cc1 | 18.4 µM (active) |  |
| COc1ccccc1-c1cc(NC=O)c2ncc(-c3ccc(S(C)(=O)=O)cc3)n2c1 | 17.7 µM (active) |  |
| Nc1c(N(CCC2=CCCCC2)C(=O)c2ccc([N+](=O)[O-])o2)c(=O)[nH]c(=O)n1Cc1ccccc1 | 13 µM (active) |  |
